According to PubChem BioAssay:
Results with a measured potency or affinity are listed apart. Activity calls are given as the source filed them. No cut-off is given here; in the data, nearly all actives have IC50 up to about 0.91 µM.

biological target: Calcium-dependent protein kinase 4 (Plasmodium falciparum (isolate 3D7)) (UniProt Q8IBS5); test: PfCDPK4 kinase inhibitors, biochemical, TCAMS library (AID 1159588); settings: recombinant PfCDPK4, Kinase-Glo ATP depletion luminescence
Sequence (Q8IBS5 whole entry, looked up): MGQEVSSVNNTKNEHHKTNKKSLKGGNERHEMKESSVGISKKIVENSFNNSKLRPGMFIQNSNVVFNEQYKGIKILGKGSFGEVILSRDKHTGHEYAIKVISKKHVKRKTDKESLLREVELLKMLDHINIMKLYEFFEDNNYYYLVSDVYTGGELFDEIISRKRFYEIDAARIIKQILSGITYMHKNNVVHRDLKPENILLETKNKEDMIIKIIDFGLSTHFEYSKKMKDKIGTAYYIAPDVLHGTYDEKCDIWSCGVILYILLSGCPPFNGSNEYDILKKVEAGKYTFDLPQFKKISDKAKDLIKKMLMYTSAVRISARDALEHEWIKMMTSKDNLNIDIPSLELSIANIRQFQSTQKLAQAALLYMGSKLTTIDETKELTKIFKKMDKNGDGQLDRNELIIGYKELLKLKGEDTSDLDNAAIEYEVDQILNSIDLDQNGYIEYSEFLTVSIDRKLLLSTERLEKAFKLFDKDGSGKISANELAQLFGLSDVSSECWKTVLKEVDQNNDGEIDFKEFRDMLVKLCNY

Row | Structure (SMILES) | outcome
1 | CN(CCCCCN1CCC(NC(=O)Nc2ccc(C(F)(F)F)cc2)C1)C(=O)/C=C/c1ccc(Cl)c(Cl)c1 (stereo not given) | inactive
2 | O=[N+]([O-])c1cccc(CNCC2CCN(Cc3ccc4ccccc4c3)CC2)c1 | inactive
3 | CCCCCCN1CCC(CNCc2cccc([N+](=O)[O-])c2)CC1 | inactive
4 | COc1ccc(-c2nonc2NC(=O)c2ccc(OC(C)C)cc2)cc1OC | inactive
5 | CN1CCN(CC(O)CNC(=O)Nc2ccc(Cl)cc2)CC1 (stereo not given) | inactive
6 | CCN(CC)S(=O)(=O)n1ncc2c3c(N)nc(N)nc3ccc21 | inactive
7 | CCNc1cc(C(=O)N[C@@H](Cc2ccccc2)[C@H](O)CNC23CC4CC(CC(C4)C2)C3)cc(N2CCCCS2(=O)=O)c1 | inactive
8 | Cn1cncc1-c1ccc2ncnc(Nc3ccc4c(cnn4Cc4ccccc4)c3)c2c1 | inactive
9 | CNC(=O)c1cc(NCCCNCc2ccc(Cl)c(C(F)(F)F)c2)nc2ccccc12 | inactive
10 | O=C(N[C@@H](Cc1ccccc1)C(=O)NCCN1CCCCC1)c1ccc(O)c(-c2cccc(C(F)(F)F)c2)c1 | inactive
11 | CN(C)CCNCc1ccc(-c2cccc(-c3nc4ccccc4[nH]3)c2)cc1 | inactive
12 | Cc1cc(N[C@@H](Cc2ccccc2)C(=O)Nc2ccccc2)nc(NCCc2ccc(F)cc2)n1 | inactive
13 | CC(=O)Nc1nc(C(=O)Nc2cccc(-c3cccc(-c4nc5c(C)cccc5[nH]4)c3)c2)cs1 | inactive
14 | O=C(Nc1ccc(-c2csc3nccn23)cc1)c1ccc(Cl)cc1 | inactive
15 | CN(CC(=O)Nc1ccc(F)cc1)C(=O)c1ccc(-c2ccc(F)cc2)o1 | inactive
16 | Cc1ccc(-c2cnc(N)c3cc(-c4ccnc(N)n4)ccc23)cc1 | inactive
17 | CCNc1cc(C(=O)N[C@@H](Cc2ccccc2)[C@H](O)CNCCc2cccc3ccccc23)cc(N2CCCC2=O)c1 | inactive
18 | Nc1cc(-c2cccc(Cl)c2)nn1-c1ccnc2cc(Cl)ccc12 | inactive
19 | Cc1cccc(CNc2nccc3[nH]c4ccccc4c23)c1 | inactive
20 | COc1ccccc1CCCON1C(N)=NC(N)=NC1(C)C | inactive

Row | Structure (SMILES) | outcome
21 | CC1CCC(NC(=O)c2nn(-c3ccc(Cl)cc3)c(=O)c3ccccc23)CC1 (stereo not given) | inactive
22 | CC1(C)N=C(N)N=C(N)N1c1cc(Cl)c(Cl)cc1Cl | inactive
23 | COc1cccc(-c2cc(C(=O)Nc3ccc4nc(-c5ccccc5)[nH]c4c3)[nH]n2)c1 | inactive
24 | Cc1cc(NCC(c2ccccc2)c2ccccc2)nc(NCC2CCCCC2)n1 | inactive
25 | C=CCc1cc(OC)ccc1OCCCOc1c(C)nc(N)nc1N | inactive
26 | Cc1c(-c2ccc(C(=O)NC3CC(C)(C)NC(C)(C)C3)cc2)[nH]c2cc(Cl)c(Cl)cc12 | inactive
27 | CC(C)NCc1ccc(-c2ccc(NC(=O)c3ccc(Cl)cc3)cc2)cc1 | inactive
28 | CN1CCN(c2cccc(-c3nnc(-c4ccc(OCC(=O)NCc5cccc(C(F)(F)F)c5)c([N+](=O)[O-])c4)o3)c2)CC1 | inactive
29 | N#Cc1ccc(CN2CCC(Oc3ccc(NC(=O)c4cccs4)cc3Cl)C2)cc1 (stereo not given) | inactive
30 | COc1ccc(NC(=O)CSc2nc(-c3ccccc3Cl)ns2)cc1OC | inactive
31 | CCNc1cc(C(=O)N[C@@H](Cc2ccccc2)[C@H](O)CNC2(C(C)C)CCC2)cc(N2CCCCS2(=O)=O)c1 | inactive
32 | COc1ccc(-c2c3c(=O)n(C)c(=O)n(C)c3c3nnc4ccccc4n23)cc1 | inactive
33 | COc1ccc(NC(=O)c2cn(-c3ccc(C(C)(C)C)cc3)nc2C)cc1N1CCN(C)CC1 | inactive
34 | Cc1cc(NN=Cc2ccccc2F)c2cc(C(F)(F)F)ccc2n1 | inactive
35 | COc1ccc2nccc([C@@H](O)CN3CCC(NCCOc4ccc(F)cc4Cl)CC3)c2c1 | inactive
36 | O=[N+]([O-])c1ccc(Oc2ccccc2CNCC2CCN(CC3CCCCC3)CC2)cc1 | inactive
37 | COc1ccc(Cl)cc1N1CCN(CCCNC(=O)c2ccc(-c3nc4cc(Cl)c(C)cc4[nH]3)c(F)c2)CC1 | inactive
38 | c1csc(-c2nc(NCC3CCCO3)ncc2-c2ccsc2)n1 (stereo not given) | inactive
39 | CCOc1ccc(C(C)NC(=O)C2COc3ccccc3O2)cc1OCC (stereo not given) | inactive
40 | CC1(C)N=C(N)N=C(N)N1OCCCOc1cc(Cl)cc(Cl)c1 | inactive
